The text below walks through data of PubChem BioAssay (NCI).

Each structure is given as a SMILES string. This is part of a sample that, as a whole, favours compounds with a hit. Of some 83,000 tested, about 20% had one in any assay.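 Values shown are percent growth following 48 h exposure of cells in 96-well plates to a single concentration of compound; below 10 was considered active.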 Unmarked numbers belong to inactive results. Activity calls are given as the source filed them.

The first test deals with HCC-2998 colon. As to the kind of experiment: NCI-60 one-dose screen, 48 h (100 = growth as untreated, 0 = no growth, -100 = all killed). Particulars: 10 µM unless noted.
Turning to `CN(C)C(CNc1oc(-c2cccc3ccccc23)nc1C#N)c1ccco1` (stereo not drawn), the growth is 105%.
Still for that read-out and setting: as for `COc1cc(C(C)c2ccc3c(ccn3C)c2)cc(OC)c1OC` (stereo not drawn), the figure is 23.4%; as for `COC(=O)/C=C1\SC(=Nc2cccc(Cl)c2)N(CCc2c[nH]c3ccccc23)C1=O`, 52.9%; as for `Nn1c(SCC(=O)Nc2ccc(Cl)cc2)nnc1-c1cc(F)c(Cl)cc1Cl`, 93.2%.
`Cc1nc2sc(C(=O)Nc3ccccc3)c(N)c2cc1C(C)O` (stereo not drawn): the growth is 46.8%.
On the same count and under the same terms, as for `CC1(C)[C@@H](O)CC[C@]2(C)[C@H]3CC[C@@H]4[C@H]5[C@H](c6cn(-c7ccccc7)nn6)CC[C@]5(CO)CC[C@@]4(C)[C@]3(C)CC[C@@H]12`, the figure is 110%; as for `Cc1ccccc1NC(=O)c1sc2nc(C)c(C(C)O)cc2c1N` (stereo not drawn), 67.9%; as for `c1ccc(-c2n(Cc3ccc4ccccc4n3)cc[n+]2Cc2ccc3ccccc3c2)cc1`, -13.2% (active).
Same read-out and setting: as for `CCOCc1cc(C(C)(C)C)ccc1O`, the figure is 104%.
On the same count and under the same terms, to `CN1C(=O)c2cc(Cl)nc3c(NC(=O)c4cccc(Cl)c4)c(Cl)c(NC(=O)c4cccc(Cl)c4)c1c23` belongs 9.23% (active).
With `COc1cccc(NC(=O)Nc2ccc(Oc3ncnc4[nH]c(C)c(C)c34)cc2)c1`, the growth was 103%.
The same measure, in the same setting: to `COc1ccc2nc(-c3ccc(Cl)cc3)cc(C(=O)N3N=C(c4ccc(N)cc4)CC3c3ccccc3)c2c1` (stereo not drawn) belongs 70.3%; to `Cc1cc(C)c(NC(=O)c2sc3nc4c(cc3c2N)CCCCCC4)c(C)c1`, 84.7%.
The same measure, in the same setting: to `COCCOCCOCc1n(Cc2ccc3ccccc3c2)c2ccccc2[n+]1Cc1ccc2ccccc2c1` belongs 17.8%; to `Nc1ccc(C(=O)Nc2cccc(C(=O)Nc3ccc4c(O)c(N=Nc5ccc(N=Nc6ccc(S(=O)(=O)O)cc6)cc5)c(S(=O)(=O)O)cc4c3)c2)cc1`, 98%.
The same measure, in the same setting: as for `COC(=O)c1oc2c(C(=O)/C=C/c3ccc(OC)cc3)c(OCCCN3CCCCC3)ccc2c1C`, the figure is -45% (active).
In the case of `c1ccc(-c2n(Cc3ccc4ccccc4n3)cc[n+]2Cc2ccc3ccccc3n2)cc1`, the growth was 26.6%.
Same read-out and setting: to `Nc1ccccc1NS(=O)(=O)c1ccc(Cl)cc1` belongs 84.4%; to `O=C(CCc1nnc2sc(OCc3ccccc3)nn12)c1nc2ccc([N+](=O)[O-])cc2[nH]1`, 101%.
On the same count and under the same terms, as for `CCCCc1ccc(N=Nc2ccc(OCC[N+](C)(C)C)cc2)cc1`, the figure is 25.6%.
On the same count and under the same terms, to `COc1cc(NC(=O)Nc2cnc(Nc3ccc(N4CCOCC4)cc3)nc2Oc2ccc(F)cc2)cc(OC)c1` belongs 101%; to `COc1ccc(-c2cc(-c3nnc(SCC(=O)Nc4ccc(/C(C)=N\O)cc4)n3-c3ccccc3)c3cc(OC)ccc3n2)cc1`, 100%; to `CCSc1nc(Cl)c(C#N)c(-c2ccc(F)cc2)n1`, 102%.
Regarding `C#CCN(CCCOc1ccc(Cl)cc1Cl)CCCSC(=O)CCCCCN1/C(=C\C=C2/CCCC(/C=C/C3=[N+](CCCCCC(=O)[O-])c4ccccc4C3(C)C)=C2Cl)C(C)(C)c2ccccc21`, the growth is 40.3%.
`COc1ccc2nc(-c3ccc(OC)c(OC)c3)cc(-c3nnc(SCC(=O)Nc4ccc(/C(C)=N\O)cc4)n3-c3ccccc3)c2c1`: the growth is 101%.
The same measure, in the same setting: to `COc1ccc(C(=S)c2cc(OC)c(OC)c(OC)c2)cc1OC(=O)CCl` belongs 31.2%; to `CCCCc1n(Cc2ccc3ccccc3n2)cc[n+]1Cc1ccc2ccccc2c1`, -6.38% (active); to `CN(CCC#N)C(=O)Nc1ccccc1`, 108%.
For the compound `CCn1cc(C(=O)O)c(=O)c2cc(F)c(N3CCN(CC(=O)Nc4ccc(/C(C)=N/OC)cc4)CC3)cc21`, the growth was 101%.
Consider `COc1ccc2c(c1)C1(C(=O)N2)C(C#N)=C(c2ccccc2)Nc2c1c(-c1ccccc1)nn2-c1ccccc1` (stereo not drawn), for which the growth was 58.1%.
On the same count and under the same terms, to `O=C(CCc1nnco1)c1nc2ccc([N+](=O)[O-])cc2[nH]1` belongs 93.4%; to `Nc1c(C(=O)Nc2cccc3ccccc23)sc2nc3c(cc12)CCCCC3`, 33.1%; to `C[C@]12CC[C@@H]3c4ccc(O)cc4CC[C@H]3[C@@H]1C[C@H](O)C2`, 87.6%.
On the same count and under the same terms, to `C(=C\c1cn(-c2ccccc2)nc1-c1ccccc1)/c1nnc(-c2c[nH]c3ccccc23)o1` belongs 97.3%.
On the same count and under the same terms, as for `COc1ccc(-c2nnc(N3CCN(C(=O)CN4CCN(c5ccccc5)CC4)CC3)nc2-c2ccc(OC)cc2)cc1`, the figure is 22.2%.
Regarding `O=C(/C(=C/c1ccc([N+](=O)[O-])cc1)SCc1ccc(Cl)cc1)c1ccc(F)cc1`, the growth was 84.5%.
Same read-out and setting: as for `CCOCCc1c(O)nc(SC)[nH]c1=O`, the figure is 39.4%.

Another test relates to KM12 colon. Described as above. To be noted: 10 µM unless noted.
Regarding `CN(C)C(CNc1oc(-c2cccc3ccccc23)nc1C#N)c1ccco1` (stereo not drawn), the growth was 97.4%.
The same measure, in the same setting: as for `COc1cc(C(C)c2ccc3c(ccn3C)c2)cc(OC)c1OC` (stereo not drawn), the figure is 10.3%; as for `COC(=O)/C=C1\SC(=Nc2cccc(Cl)c2)N(CCc2c[nH]c3ccccc23)C1=O`, 24.3%; as for `Nn1c(SCC(=O)Nc2ccc(Cl)cc2)nnc1-c1cc(F)c(Cl)cc1Cl`, 72.8%.
The same measure, in the same setting: to `Cc1nc2sc(C(=O)Nc3ccccc3)c(N)c2cc1C(C)O` (stereo not drawn) belongs 26.1%.
Consider `CC1(C)[C@@H](O)CC[C@]2(C)[C@H]3CC[C@@H]4[C@H]5[C@H](c6cn(-c7ccccc7)nn6)CC[C@]5(CO)CC[C@@]4(C)[C@]3(C)CC[C@@H]12`, for which the growth was 88%.
On the same count and under the same terms, to `Cc1ccccc1NC(=O)c1sc2nc(C)c(C(C)O)cc2c1N` (stereo not drawn) belongs 27.7%; to `CCOCc1cc(C(C)(C)C)ccc1O`, 106%.
Consider `CN1C(=O)c2cc(Cl)nc3c(NC(=O)c4cccc(Cl)c4)c(Cl)c(NC(=O)c4cccc(Cl)c4)c1c23`, for which the growth is 64.3%.
On the same count and under the same terms, as for `COc1cccc(NC(=O)Nc2ccc(Oc3ncnc4[nH]c(C)c(C)c34)cc2)c1`, the figure is 52.2%; as for `COc1ccc2nc(-c3ccc(Cl)cc3)cc(C(=O)N3N=C(c4ccc(N)cc4)CC3c3ccccc3)c2c1` (stereo not drawn), 18.7%; as for `Cc1cc(C)c(NC(=O)c2sc3nc4c(cc3c2N)CCCCCC4)c(C)c1`, 49%.
On the same count and under the same terms, as for `COCCOCCOCc1n(Cc2ccc3ccccc3c2)c2ccccc2[n+]1Cc1ccc2ccccc2c1`, the figure is -25.9% (active).
Still for that read-out and setting: as for `Nc1ccc(C(=O)Nc2cccc(C(=O)Nc3ccc4c(O)c(N=Nc5ccc(N=Nc6ccc(S(=O)(=O)O)cc6)cc5)c(S(=O)(=O)O)cc4c3)c2)cc1`, the figure is 104%.
For the compound `COC(=O)c1oc2c(C(=O)/C=C/c3ccc(OC)cc3)c(OCCCN3CCCCC3)ccc2c1C`, the growth is -11.5% (active).
On to `c1ccc(-c2n(Cc3ccc4ccccc4n3)cc[n+]2Cc2ccc3ccccc3n2)cc1`, for which the growth is 15.8%.
The same measure, in the same setting: as for `Nc1ccccc1NS(=O)(=O)c1ccc(Cl)cc1`, the figure is 100%; as for `O=C(CCc1nnc2sc(OCc3ccccc3)nn12)c1nc2ccc([N+](=O)[O-])cc2[nH]1`, 95.7%.
Turning to `CCCCc1ccc(N=Nc2ccc(OCC[N+](C)(C)C)cc2)cc1`, the growth was 29.9%.
On the same count and under the same terms, as for `COc1cc(NC(=O)Nc2cnc(Nc3ccc(N4CCOCC4)cc3)nc2Oc2ccc(F)cc2)cc(OC)c1`, the figure is 92.4%; as for `COc1ccc(-c2cc(-c3nnc(SCC(=O)Nc4ccc(/C(C)=N\O)cc4)n3-c3ccccc3)c3cc(OC)ccc3n2)cc1`, 61.1%.
The same measure, in the same setting: as for `CCSc1nc(Cl)c(C#N)c(-c2ccc(F)cc2)n1`, the figure is 97.9%.
Same read-out and setting: to `O=c1c2ccccc2n(CC(O)CN2CCCC2)c2c(Br)cccc12` (stereo not drawn) belongs 94%.
Regarding `C#CCN(CCCOc1ccc(Cl)cc1Cl)CCCSC(=O)CCCCCN1/C(=C\C=C2/CCCC(/C=C/C3=[N+](CCCCCC(=O)[O-])c4ccccc4C3(C)C)=C2Cl)C(C)(C)c2ccccc21`, the growth was 6.88% (active).
The same measure, in the same setting: to `COc1ccc2nc(-c3ccc(OC)c(OC)c3)cc(-c3nnc(SCC(=O)Nc4ccc(/C(C)=N\O)cc4)n3-c3ccccc3)c2c1` belongs 75.9%.
Still for that read-out and setting: to `COc1ccc(C(=S)c2cc(OC)c(OC)c(OC)c2)cc1OC(=O)CCl` belongs 13.9%.
`CCCCc1n(Cc2ccc3ccccc3n2)cc[n+]1Cc1ccc2ccccc2c1`: the growth is -42.4% (active).
Turning to `CN(CCC#N)C(=O)Nc1ccccc1`, the growth was 104%.
In the case of `CCn1cc(C(=O)O)c(=O)c2cc(F)c(N3CCN(CC(=O)Nc4ccc(/C(C)=N/OC)cc4)CC3)cc21`, the growth was 94.5%.
The same measure, in the same setting: as for `O=C(CCc1nnco1)c1nc2ccc([N+](=O)[O-])cc2[nH]1`, the figure is 102%.
Same read-out and setting: as for `Nc1c(C(=O)Nc2cccc3ccccc23)sc2nc3c(cc12)CCCCC3`, the figure is 22.8%.
On the same count and under the same terms, as for `C[C@]12CC[C@@H]3c4ccc(O)cc4CC[C@H]3[C@@H]1C[C@H](O)C2`, the figure is 76.3%; as for `C(=C\c1cn(-c2ccccc2)nc1-c1ccccc1)/c1nnc(-c2c[nH]c3ccccc23)o1`, 37.9%; as for `COc1ccc(-c2nnc(N3CCN(C(=O)CN4CCN(c5ccccc5)CC4)CC3)nc2-c2ccc(OC)cc2)cc1`, 16.8%.
`O=C(/C(=C/c1ccc([N+](=O)[O-])cc1)SCc1ccc(Cl)cc1)c1ccc(F)cc1`: the growth is 23.3%.
Regarding `CCOCCc1c(O)nc(SC)[nH]c1=O`, the growth is 101%.
